From PubChem
DAT uptake mod – changed human dopamine transporter uptake under cocaine IC80; Q01959; LLC-PK1 hDAT cells, [14C]-dopamine uptake with cocaine IC80; actives deviate in either direction; B-score at 10 µM; 1.3% of 110,000 active; AID 449768;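 active = Z score or B-score, a plate-position-corrected score, falls beyond the plate's 99.7% confidence bounds, in either direction; inactive = both scores lie inside the 99.7% bounds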;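 note: scored against the spread of the other compound wells on the same plate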
PTK2B oligo ant – Pyk2 (human) oligomerization antagonism; z-score (the deposit names both 25 µM and 10 µM); Q14289; 0.83% of 99,000 active; Q293 cells, Pyk2 FERM NanoBiT luminescence; active compounds read low;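 active = Z-score of -3 or lower, scaled per plate to the spread of control and sample wells; inactive = z-score above -3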;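 note: negative z-score means lost luminescence so less FERM oligomerization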
D1 mod – allosterically modulates the human D1 dopamine receptor; P21728; HEK293 D1, CRE-luciferase, dopamine EC30 potentiation; actives deviate in either direction; B-score at 10 µM; 5.9% of 58,000 active;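 active = luminescence count or its row- and column-corrected plate score outside the 99.7% band of the plate's sample wells, on either side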
Mac1 fbg inh – blocks human CD11b/CD18 adhesion to fibrinogen | K562 CD11b/CD18 adhesion to fibrinogen, ATPlite luminescence; Mn2+ added to activate the integrin | inhibition, % at 10 µM | 0.54% of 93,000 active | AID 1497;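 active = primary inhibition of 50% or more at 10 µM, then 40% or more on retest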
Target sequence (P05107 whole entry, looked up, other chains not shown): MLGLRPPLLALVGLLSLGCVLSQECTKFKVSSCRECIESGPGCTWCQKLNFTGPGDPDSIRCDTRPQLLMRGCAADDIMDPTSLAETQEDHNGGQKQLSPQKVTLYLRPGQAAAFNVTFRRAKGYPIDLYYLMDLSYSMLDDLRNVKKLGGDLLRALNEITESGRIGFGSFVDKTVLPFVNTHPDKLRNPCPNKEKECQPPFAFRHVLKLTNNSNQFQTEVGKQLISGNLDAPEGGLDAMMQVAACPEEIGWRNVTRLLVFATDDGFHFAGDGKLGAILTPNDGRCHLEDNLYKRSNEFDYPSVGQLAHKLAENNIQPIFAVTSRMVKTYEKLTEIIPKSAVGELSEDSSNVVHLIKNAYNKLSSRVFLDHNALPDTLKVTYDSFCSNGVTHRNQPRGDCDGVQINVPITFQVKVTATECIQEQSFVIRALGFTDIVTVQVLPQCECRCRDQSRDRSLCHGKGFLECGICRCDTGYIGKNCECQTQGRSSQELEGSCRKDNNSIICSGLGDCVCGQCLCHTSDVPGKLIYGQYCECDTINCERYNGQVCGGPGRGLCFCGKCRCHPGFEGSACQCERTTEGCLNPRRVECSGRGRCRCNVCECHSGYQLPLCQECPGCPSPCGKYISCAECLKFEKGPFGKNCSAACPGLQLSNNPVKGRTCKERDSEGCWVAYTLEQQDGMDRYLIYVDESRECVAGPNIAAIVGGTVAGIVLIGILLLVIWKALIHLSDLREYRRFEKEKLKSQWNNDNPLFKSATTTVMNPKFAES
Mac1 fbg enh – increases human CD11b/CD18 adhesion to fibrinogen. P05107+P11215. K562 CD11b/CD18 adhesion to fibrinogen, ATPlite luminescence. activation, % at 10 µM. 0.07% of 93,000 active;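 active = 10 µM primary screen giving 50% or more activity, confirmed by 40% or more on retest at that dose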
FAK blocker – inhibitors of human focal adhesion kinase; Q05397; biochemical FAK kinase activity assay; inhibition, %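 (tested at 7 µM)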; 0.84% of 97,000 active; AID 727; in the data active = inhibition above about 19%;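 note: 0% = DMSO and 100% = reference compound high control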
An asterisk follows results filed as active. Shown is part of a subset that was picked to be rich in hits.

O=C(Cn1c(=O)oc2cc(S(=O)(=O)N3CCc4ccccc43)ccc21)N1CCCCC1 was read as DAT uptake mod -0.18, D1 mod 0.97, Mac1 fbg inh -8, Mac1 fbg enh -5 and FAK blocker -5.
COCCn1c(=O)[nH]c2cc(C(=O)NCCCN3CCN(c4ccc(F)cc4)CC3)ccc2c1=O was read as DAT uptake mod -0.024, PTK2B oligo ant 0.95, D1 mod -4.4* and FAK blocker 1.
Screening CCCCOc1c(Cl)cc(CNC(C)(C)CO)cc1OCC returned DAT uptake mod 0.064, PTK2B oligo ant 1.4, D1 mod -0.22, Mac1 fbg inh -5, Mac1 fbg enh 26 and FAK blocker 4.
For C=CCNc1ncnc2c1[nH]c1ccc(C)cc12 the results were DAT uptake mod 0.89, PTK2B oligo ant -0.95, D1 mod -0.63, Mac1 fbg inh 33, Mac1 fbg enh -4 and FAK blocker 25*.
CCOC(=O)c1sc2nc(C(C)C)c3c(c2c1N)CC(C)(C)OC3 was read as DAT uptake mod -0.96, PTK2B oligo ant -1.8, Mac1 fbg inh -2, Mac1 fbg enh 4 and FAK blocker 4.
Screening CC(C)(C)[C@H]1C=C(C(=O)Nc2ccccc2)O[C@@H](OCCCCO)C1 returned DAT uptake mod 0.45.
For COc1ccc(C(c2nnnn2C2CCCC2)N2CCC(C)CC2)cc1 (configuration not stated) the results were DAT uptake mod -3*, PTK2B oligo ant -1.4, D1 mod 1.1, Mac1 fbg inh -11, Mac1 fbg enh -2 and FAK blocker 0.
CSc1nn(CCc2ccncc2)c(=S)s1 was read as DAT uptake mod -0.52, PTK2B oligo ant 0.41, D1 mod -0.034 and FAK blocker 3.
CCCCOc1ccc(/C=C/C(=O)OCC(=O)NC(=O)NCC(C)C)cc1OCC was read as Mac1 fbg inh 20 and Mac1 fbg enh 2.
`COc1ccccc1NC(=O)CSc1nnc(C)n1CCc1ccccc1` gave DAT uptake mod -7.6*, PTK2B oligo ant 0.67, D1 mod -0.56, Mac1 fbg inh 11, Mac1 fbg enh -2 and FAK blocker 0.
Cc1nc2cc(N3CCN(C)CC3)c(NC(=O)Cc3ccccc3)cc2c(=O)n1Cc1ccccc1 was read as DAT uptake mod 0.28, PTK2B oligo ant -1.5, D1 mod -2.4*, Mac1 fbg inh 21, Mac1 fbg enh 2 and FAK blocker -4.
CCN(CC)S(=O)(=O)c1cc(C(=O)Nc2cc(Cl)ccc2N2CCN(C)CC2)ccc1Cl was read as DAT uptake mod 2.9*, PTK2B oligo ant -0.29, Mac1 fbg inh 3, Mac1 fbg enh -2 and FAK blocker 0.
For CC(C)(C)C(=O)NCCc1nc(-c2ccccc2)no1 the results were DAT uptake mod 1.1.
O=C(CCCNS(=O)(=O)c1cccc2nsnc12)NCCc1ccccc1 was read as DAT uptake mod 0.3, PTK2B oligo ant 0.38, D1 mod -4* and FAK blocker -5.
CCCCc1ccc(Nc2ncnc3nc[nH]c23)cc1 was read as D1 mod -2.3, Mac1 fbg inh 7, Mac1 fbg enh 9 and FAK blocker 13.
`COc1ccc(COc2ccccc2C(=O)Nc2ccccn2)cc1[N+](=O)[O-]` gave PTK2B oligo ant 0.05.
For CCn1cc(C(=O)NCc2ccc3c(c2)OCO3)c(=O)c2ccc(C)nc21 the results were D1 mod 4.3*, Mac1 fbg inh -30 and Mac1 fbg enh 8.
`Cc1ccccc1Nc1c(N)c(=O)oc2ccccc12` gave DAT uptake mod -7.7*, PTK2B oligo ant -0.31, Mac1 fbg inh 5, Mac1 fbg enh -2 and FAK blocker -2.
`CC1CCN(C(=O)CSc2nncn2-c2ccccn2)CC1` gave DAT uptake mod -0.46, PTK2B oligo ant 0.36, D1 mod 0.94, Mac1 fbg inh -9, Mac1 fbg enh 0 and FAK blocker 5.
`CCOc1ccc(C2=Nn3c(nnc3-c3cccnc3)SC2)cc1` gave DAT uptake mod -0.098, PTK2B oligo ant -0.08, Mac1 fbg inh 7 and Mac1 fbg enh -1.
Screening O=C(O)COc1ccc(/C=N/NC(=O)C2CCCN2S(=O)(=O)c2ccc(Cl)cc2)cc1 (configuration not stated) returned DAT uptake mod -0.44, PTK2B oligo ant -0.25, Mac1 fbg inh -11, Mac1 fbg enh 0 and FAK blocker 0.
